Assay results as given in the supplement of paper PMC10338343.
± gives the standard deviation.

System: MILI (PIWIL2) piRISC loaded with L1MC piRNA (26 nt)
Assay: pre-steady-state target cleavage rate (min^-1); guide: L1MC piRNA 5'p-UAACUAAAUACUAUGCAAGCUGUAGG; MIWI and MILI are mouse PIWI proteins and EfPiwi is from a freshwater sponge; tags in brackets are library labels; higher = faster piRNA-guided slicing of the target
Method in brief: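 Using HEPES–potassium acetate buffer at 33 °C, 1 nM active affinity-purified piRISC with a single synthetic guide was mixed with 0.1 nM transcribed, DNA-blocked target RNA library for 0–8 or 0–960 min, with or without 500 nM GTSF1 partner protein. Uncleaved targets were sequenced and normalised to depth and to weakly complementary targets, and three trials were pooled with k3 capped at 0.0001 min^-1. A burst-and-steady-state fit gave the pre-steady-state cleavage rate.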

[1] = auxiliary factor: 500 nM mouse GTSF1
[2] = auxiliary factor: none (no GTSF1)

Sequence	pre-steady-state target cleavage rate [1]	pre-steady-state target cleavage rate [2]
UCCUGGAACAGCUUCGAUAGUAUUUAGUAA	0.167 ± 0.019	0.00446 ± 0.0025
UCCUGGAUGUGCUUGCAGAGUAUUUAGUUA	0.0463 ± 0.009	0.00711 ± 0.0023
UCCUGGAUGAGCUUGCAUAGUUAUUUAGUUA	0.0115 ± 0.0045	0.00489 ± 0.0022
UCCUGGAUGUCGAACCCAUAGUAUUUAGUUA	0.0032 ± 0.0019	0.00424 ± 0.0023
UCCUGGUACAGCUUGGAUAGUAUAUAGUUA	0.316 ± 0.065	0.0066 ± 0.0032
UCCUGGAUGUCGAUGCAUAGUUUAUAGUUA	0.00501 ± 0.0045	0.00379 ± 0.0026
UCCUGCUACAGCUUGCUAUGUAUUUAGUUA	0.0638 ± 0.017	0.00522 ± 0.0021
UCCUGGAACAGCUUGCAUAGUCAUUUAGUUA	0.0205 ± 0.008	0.00479 ± 0.0022
UCCUGGAACAGGAAGCAUAGUAUUUAGUAA	0.146 ± 0.013	0.00297 ± 0.0027
UCCUGGAUGAGCUAGCUUAGUAUUUAGUUA	0.13 ± 0.012	0.00773 ± 0.0023
UCCUGGAUGUGGAAGCAUAGUAUUUAGUAA	0.0306 ± 0.0062	0.00424 ± 0.0024
UCCUGGUACAGCUUGCAUACUAAUUAGUUA	0.0462 ± 0.019	0.00356 ± 0.0031
UCCUGGAUCAGCAACCAUAGUAUUUAGAAA	0.00948 ± 0.0046	< 0.0001
UCCUGGUACAGCUUGCAUAGAUUUUAGUUA	0.0355 ± 0.0097	0.00346 ± 0.0029
UCCUGGAUGUCGUUGCUUAGUAUUUAGUUA	0.0857 ± 0.011	0.00861 ± 0.002
UCCUGGUACAGCUUCGAUAGUAUUUAGUAA	0.26 ± 0.046	0.00305 ± 0.0029
UCCUGGAUGAGCAUGCAUAGUUUUUAGUUA	0.0197 ± 0.0099	0.00788 ± 0.0023
UCCUGGAUCAGCUUCGUUAGUAUUUAGUUA	0.0434 ± 0.0096	0.00279 ± 0.0024
UCCUGGAUGUCCUUGCAUAGGUAUUUAGUUA	0.00785 ± 0.0038	0.00689 ± 0.0025
UCCUGGAUGUCGAUGCAUAGUAUGUUAGUUA	0.0347 ± 0.0076	0.00559 ± 0.0031
UCCUGGAUGUCGUUGCUUAGUAUUUUGUUA	0.0541 ± 0.016	0.00381 ± 0.0029
UCCUGGAUGAGCAUGCAUAGUAUUUACUUA	0.122 ± 0.029	0.00352 ± 0.0028
UCCUGGUACAGGUUGCAUAGUAAUUAGUUA	0.325 ± 0.041	0.00664 ± 0.0029
UCCUGGAUGUGCUUGCAAUGUAUUUAGUAA	0.0131 ± 0.0037	0.00545 ± 0.0027
UCCUGGAUGUCGUUGCAUAGUCUUUAGUUA	0.0286 ± 0.0084	0.00414 ± 0.0025
UCCUGGAUGUCCUUGCAUAGUAUUUUAGUUA	0.107 ± 0.017	0.0134 ± 0.0036
UCCUGGAUGUCCUUGGAUAGUAUUUAGUAA	0.121 ± 0.019	0.00376 ± 0.0019

Sequence	pre-steady-state target cleavage rate [1]	pre-steady-state target cleavage rate [2]
UCCUGCUACAGACUUGCAUAGUAUUUAGUUA	0.169 ± 0.018	0.00767 ± 0.0021
UCCUGGAUGUCGUUGCAUAGUAUUUAGUAA	0.191 ± 0.03	0.00351 ± 0.0029
UCCUGGAUGAGCAUGCAUACUAUUUAGUUA	0.0556 ± 0.011	0.00656 ± 0.0024
UCCUGGAUGUCGAUGCAUAGUAUUUAGUUG [g2:g17:cont:t1G]	0.0776 ± 0.013	0.00604 ± 0.0026
UCCUCCUACAGCAUGCAUAGUAUAUAGUUA	0.243 ± 0.021	0.00579 ± 0.0023
UCCUGGAUGUGCUUGCAUACUAUUUAGUUA	0.0281 ± 0.0064	0.00431 ± 0.0022
UCCUGGAUGAGGAUGCAUAGUAUUUAGUAA	0.116 ± 0.029	0.00444 ± 0.002
UCCUGGAUGUGCUUGCAUAGUGAUUUAGUUA	0.00833 ± 0.0042	0.007 ± 0.0031
UCCUGGAUGUCCUUCAUAGUAUUUAGUUA	0.0147 ± 0.004	0.00296 ± 0.0021
UCCUGGUACAGCUUGCAUAGUGAUUUAGUUA	0.0336 ± 0.01	0.00917 ± 0.0038
UCCUGGAUGUCCUUGCUUAGUAAUUAGUUA	0.0235 ± 0.0061	0.00598 ± 0.0019
UCCUGGAUGAGCUUGCUAGUAUUUAGUUA	0.00709 ± 0.0035	0.00421 ± 0.0027
UCCUGGAUGUCCAUGCAUAGUAUUUAGUUA	0.0603 ± 0.016	0.00432 ± 0.0026
UCCUGGAUGUGCUAGGAUAGUAUUUAGUUA	0.103 ± 0.014	0.00564 ± 0.0022
UCCUGGAUGUCGAAGCAUAGUAUAUUAGUUA	0.0302 ± 0.0085	0.00411 ± 0.0026
UCCUGGAUCAGCUUGCAUAGUUUAUAGUUA	0.0204 ± 0.008	0.00545 ± 0.0025
UCCUGGAUGUCGAUGCAUGGUAUUUAGUUA	0.0229 ± 0.0078	0.00372 ± 0.0028
UCCUGGUACAGCUAGCAUAGUUUUUAGUUA	0.0495 ± 0.011	0.00928 ± 0.0026
UCCUGGAACAGCUUGGUUAGUAUUUAGUAA	0.188 ± 0.035	0.00709 ± 0.0024
UCCUGGAUGAGCUUGCUUACUAUUUAGUUA	0.0357 ± 0.0051	0.00365 ± 0.0025
UCCUGGAUGUCCUGUGCAUAGUAUUUAGUUA	0.0823 ± 0.025	0.0123 ± 0.0036
UCCUGGAUGAGGUUGCAUAGUAUUUUGUUA	0.0801 ± 0.024	0.00402 ± 0.0029
UCCUGGAUGUCGUAGCAUAGUAUUAAGUUA	0.0506 ± 0.013	0.00246 ± 0.0024
UCCUGGAUGUCCUUGCAAAGUUUUUAGUUA	0.0117 ± 0.0048	0.00553 ± 0.0019
UCCUGGUACAGCUUGCAUAGUAUUUAGGUUA	0.163 ± 0.044	0.00633 ± 0.0032
UCCUGGAUGUCGAUGCAUAGUAUAUUAGUUA	0.0713 ± 0.015	0.00716 ± 0.0023
UCCUGGAUGUGCUUGCAUAGUUAUUUAGUUA	0.0061 ± 0.0048	0.00419 ± 0.0033
